# Assay outcomes: PubChem, several laboratories
# Sampled rows, rich in hits. Any-hit rate of the full collection: about 2.1%.
# ABCB6 inh MLPCN = ABCB6 transporter inhibitors, primary screen, K562-ABCB6 cells, flow cytometry, MLPCN library; ATP-binding cassette sub-family B member 6 (Homo sapiens), Q9NP58; K562-ABCB6 porphyrin accumulation, 1 h; hits give low values; fluorescence ratio to DMSO, % at 10 µM; 360,000 compounds, 0.19% hits;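 active = fluorescence ratio to DMSO below 75%, the collection mean minus 3 SD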;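 also: signal is porphyrin accumulated inside mitochondria; 100% equals median channel fluorescence of DMSO control wells; lower ratio means ABCB6 inhibition with less porphyrin fluorescence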
# SMARCA2 activ = SMARCA2 (BRM) function activators, primary screen, cell-based, luminescence, high throughput; MG213 cells, MMTV-luciferase reporter, dexamethasone, overnight; activation, % at 9.1 µM; 370,000 compounds, 1% hits; AID 652017, 2013; in the data active = activation above about 7.8%;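 also: 0% = vehicle wells and 100% = reference activator wells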
# MsrA inhibitor = bovine MsrA enzyme inhibitors, primary screen, biochemical, absorbance, HTS. purified bovine MsrA, absorbance read-out. inhibition, % at 15.5 µM. 360,000 compounds, 0.75% hits; in the data active = inhibition above about 4.5%;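 also: 0% = vehicle wells with enzyme and 100% = reference inhibitor wells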
# MsrA act = bovine MsrA enzyme activators, primary screen, biochemical, absorbance, HTS | Methionine sulfoxide reductase A (Bos taurus) | purified bovine MsrA, absorbance read-out | activation, % at 10.6 µM | 360,000 compounds, 0.3% hits | AID 602163, 2012; in the data active = activation above about 7.5%;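 also: 0% = vehicle and 100% = reference activator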
# SMARCA2 act conf = SMARCA2 (BRM) function activators, confirmation, cell-based, luminescence, triplicate; shares compounds with SMARCA2 activ; MG213 cells, MMTV-luciferase with dexamethasone, overnight; MG213 cells expressing E1A, Rb sequestered; DMSO wells 0%, reference activator 100%; activation, % at 9.1 µM; 3,500 compounds, 30% hits; AID 652260, 2013;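 active = activation above its plate's cutoff, the mean activation of tested wells plus 3 SD, cut at about 7.9% in these data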
# GAL4-VP16 Luc = GAL4-VP16 luciferase reporter activation, counter-screen for SMARCA2 (BRM) activator project, cell-based, pG5luc, luminescence, high throughput. shares compounds with SMARCA2 activ. HEK293 GAL4-VP16 pG5luc reporter; scaled: DMSO wells 0%, SAHA wells 100%. activation, % at 9.1 µM. 3,500 compounds, 41% hits. AID 686939, 2013;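 active = activation above the solvent-only control well mean plus 3 SD, averaged across control plates, cut at about 5.2% in these data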
# Active calls of the source: *; . = no result shown.
SMILES,ABCB6 inh MLPCN,SMARCA2 activ,MsrA inhibitor,MsrA act,SMARCA2 act conf,GAL4-VP16 Luc
CC(C)(C)OC(=O)N/N=C/c1ccc(Br)cc1,102.0,8.2*,-0.6,-3.9,8.3*,10.0*
O=C(CNc1ccc2ccccc2c1)N/N=C/c1ccc(C(=O)O)cc1,116.0,0.9,2.2,-9.4,.,.
O=C(O)c1ccccc1C(=O)Nc1cccc([N+](=O)[O-])c1,96.0,-0.7,0.2,-3.2,.,.
O=C(CCS(=O)(=O)c1ccccc1)Nc1ccc(F)cc1F,.,1.0,.,.,.,.
COc1ccc2ccccc2c1C=Nn1c(-c2cc(-c3ccccc3)n[nH]2)n[nH]c1=S,.,-2.1,.,.,.,.
C/C(=N/NC(=O)Nc1ccccc1)c1ccc(C)cc1,99.0,8.7*,0.1,-2.8,3.5,-0.1
Cc1ccccc1C(=O)Nc1ccc(C(=O)N/N=C/c2ccc(F)cc2)cc1,96.0,-0.8,0.7,-2.4,.,.
COc1ccc(/C=N/NC(=O)c2ccc(COc3cccc4cccnc34)cc2)cc1O,96.0,2.8,1.4,-6.8,.,.
Cc1ccc(/C=C2/CNC/C(=C/c3ccc(C)cc3)C2=O)cc1,95.0,14.9*,2.9,-1.9,-12.0,-2.9
C=COC(=O)c1sc2nc(C)cc(C)c2c1N,95.0,9.3*,-0.1,-4.6,11.4*,2.3
CCCCCCN1CCN(C2CN(CCCC)S(=O)(=O)C2)CC1 (stereo not drawn),96.0,8.7*,0.1,-3.8,-3.2,2.4
N#Cc1c(/N=C/N2CCOCC2)sc2c1CCCCC2,86.0,17.7*,2.9,-2.9,6.5,11.7*
COc1ccc(C/C(N)=N/n2cnnc2)cc1,96.0,6.3,0.1,-2.0,.,.
CC1=C2NC(N)=[N+](CC3CC3)C(Cc3ccccc3)[C@@H]2n2c(=O)n(-c3ccccc3)c(=O)n2C1 (stereo partly drawn),.,-3.3,.,.,.,.
O=C1c2cccnc2-c2ncccc21,101.0,-5.5,0.2,-1.0,.,.
Cc1cc(NC(=O)CSc2nc3cc(Cl)ccc3s2)no1,87.0,-5.2,-1.6,-9.4,.,.
Fc1ccc(N/N=C/c2ccncc2)c(F)c1,98.0,1.6,2.5,-7.0,.,.
c1ccc(OCc2nc(-c3cccs3)no2)cc1,96.0,10.9*,-0.9,-1.8,9.2*,6.6*
Cc1ccc(S(=O)(=O)N2CCCC(C(=O)NCc3ccco3)C2)cc1 (stereo not drawn),.,10.0*,.,.,1.5,0.5
C[C@H](O)[C@@H]1CN2CCc3ccc(N4CCOCC4)cc3[C@@H]2C[C@@H]1N(C)C(=O)c1ccccc1F,.,0.5,.,.,.,.
CC(C)(C)OC(=O)n1cc(-c2ccccc2)c2c(-c3ccccc3)c(O)ccc21,.,-4.4,.,.,.,.
c1ccc(CN2CCC(Nc3nc(-c4cccnc4)nc4ccccc34)CC2)cc1,87.0,8.5*,1.5,-8.1,19.1*,1.9
O=C(CNCc1ccccc1Cl)Nc1ccc2c(c1)OCCO2,98.0,13.3*,-0.3,-2.9,12.7*,6.9*
C=CS(=O)(=O)c1sc(Cl)c(N2CCOCC2)c1[N+](=O)[O-],97.0,11.5*,0.1,-14.6,-8.5,4.1
CCCCCN1CCCCC(NC(=O)c2ccc(C)cc2)C1=O (stereo not drawn),.,-1.0,.,.,.,.
SMILES,ABCB6 inh MLPCN,SMARCA2 activ,MsrA inhibitor,MsrA act,SMARCA2 act conf,GAL4-VP16 Luc
C[C@@H]1CN(c2ccc(N3CCNC[C@@H]3C)cc2C#N)C[C@H](C)O1,.,-0.9,0.8,.,.,.
Cc1ccc(S(=O)(=O)N2CCOCC2)cc1C(=O)NCc1cccnc1,103.0,10.2*,0.5,-0.5,0.2,0.9
CC(C)=CC(=O)Nc1nnc(-c2ccccc2)s1,99.0,16.3*,-0.2,-6.5,5.0,7.8*
CCCCNS(=O)(=O)/C=C/c1ccccc1CNC(=O)OC(C)(C)C,.,0.0,.,.,.,.
COC(=O)C1CN(C2CC2)CCS(=O)(=O)N1Cc1cn(Cc2ccc(Cl)cc2)nn1 (stereo not drawn),.,-1.5,.,.,.,.
COc1cccc(N=c2oc3ccc(OC)cc3cc2-c2nc3ccccc3[nH]2)c1,94.0,8.3*,1.8,-1.3,3.6,12.1*
COC(=O)N/N=C(\C)c1ccccc1Br,99.0,8.0*,-0.7,-2.2,9.1*,0.2
CCC(=O)N/C(N)=N/c1nc(C)c2cc(OC)ccc2n1,102.0,18.4*,0.1,0.6,34.9*,13.5*
O=C1[C@@H]2CSCCS(=O)(=O)N2C(=O)N1C1CCCCC1,.,-0.7,-1.9,.,.,.
O=C(Cn1nnc(-c2ccc(N3CCOCC3)cc2)n1)c1cccc(F)c1,.,-6.0,.,.,.,.
O=C(Nc1ccc(-c2nc3ccccc3o2)cc1)c1cc(-n2cnnc2)ccc1Cl,98.0,-1.1,0.7,-2.4,.,.
Cc1nc2ccc(C(=O)N3CCN(C(=O)C(Cl)Cl)CC3)cc2n1C1CCCC1,.,-5.7,.,.,.,.
O=C(NCCCN1CCN(c2ccc(F)cc2)CC1)NCc1ccccc1,.,-5.3,.,.,.,.
O=C(Nc1ccc(-c2cn3c(n2)SCC3)cc1)c1ccco1,96.0,13.9*,1.6,-5.4,7.6,10.2*
NC1=NC(=O)C(=Cc2ccccc2)S1,103.0,-0.3,3.6,-11.1,.,.
COc1cccc(NC(=O)c2cc3ccccc3o/c2=N\O)c1,90.0,0.5,-0.8,-3.8,.,.
Cc1ccccc1CN1CCCCC(NC(=O)c2ccccc2F)C1=O (stereo not drawn),.,-2.5,.,.,.,.
COc1ccc(OC)c(-n2c(O)cnc2Nc2nc(C)cc(C)n2)c1,101.0,-1.4,-0.5,-3.4,.,.
CC1CCN(C(=S)NC(=O)c2cccc([N+](=O)[O-])c2)CC1,88.0,8.6*,1.2,-1.3,-1.4,0.4
O=C(NCCCc1ccccc1)Nc1ccccc1,96.0,13.3*,0.4,-2.7,6.8,2.3
O=C(NCc1cccs1)c1cnc(Cl)c(Cl)c1,96.0,5.5,0.7,-1.5,.,.
COc1ccccc1-c1nc(-c2ccncc2)no1,101.0,10.2*,-0.9,0.7,9.8*,10.9*
O=C(Nc1ccc(OC(F)(F)F)cc1)c1cnccn1,103.0,8.1*,-1.1,-2.0,9.4*,11.1*
Cc1nc(SCC(=O)c2cccs2)c2oc3ccccc3c2n1,95.0,8.5*,0.6,-1.9,3.1,10.5*
NC(=S)c1ncc(C(F)(F)F)cc1Cl,98.0,8.6*,-0.6,-3.6,-2.6,0.7
